Reference: the supplement of paper PMC6331611
Values joined by “and” are separate entries in the source; they are usually repeats but may differ in a detail not shown here. Equal entries are not always repeated. ± gives the standard deviation of the averaged measurements. The full ranking holds about 1,600 compounds; the median of “normalized intracellular growth (luminescence, IQM-normalized) in RAW264.7 macrophages” is about 1, and the lowest 2% start at about 0.43. For the sample, the lowest values were picked, then their nearest neighbours and some compounds at random.

Tested on: Salmonella enterica serovar Typhimurium SL1344
Assay: normalized intracellular growth (luminescence, IQM-normalized) in RAW264.7 macrophages (fraction of plate interquartile mean); higher = more bacterial growth (less inhibition)
Details: 10 µM

Row | Structure (SMILES) | normalized intracellular growth (time point: T3 (3 h)) | normalized intracellular growth (time point: Tfinal (~6 h))
1 | CCCCCCCCCCCCCCCC(=O)OC[C@@H](NC(=O)C(Cl)Cl)[C@H](O)c1ccc([N+](=O)[O-])cc1 | 1.04 ± 0.037 | 0.822 ± 0.14
2 | CC(C)CCCC(C)NC(C)C (centres undefined) | 1 ± 0.017 | 0.999 ± 0.11
3 | Cc1cc2nc3c(=O)[nH]c(=O)nc-3n(CC(O)C(O)C(O)COP(=O)(O)O)c2cc1C (centres undefined) | 0.886 ± 0.064 | 1.08 ± 0.19
4 | Cc1ncc(CSSCc2cnc(C)c(O)c2CO)c(CO)c1O | 0.943 ± 0.057 | 1.06 ± 0.015
5 | CCOc1ccc(Cc2nccc3cc(OCC)c(OCC)cc23)cc1OCC | 0.925 ± 0.09 | 0.43 ± 0.11
6 | C[C@H]1COc2c(C3(N)CC3)c(F)cc3c(=O)c(C(=O)O)cn1c23 | 1.36 ± 0.11 | 0.00812 ± 0.0004
7 | C=C1c2c(Cl)ccc(O)c2C(=O)C2=C(O)[C@]3(O)C(=O)C(C(N)=O)=C(O)[C@@H](N(C)C)[C@@H]3[C@@H](O)[C@H]12.O=C(O)c1cc(S(=O)(=O)O)ccc1O | 1.01 ± 0.065 | 0.0256 ± 0.0064
8 | COc1cc(Cc2cnc(N)nc2N)cc(OC)c1OC | 0.563 ± 0.068 | 0.155 ± 0.025
9 | O=S(=O)(O)NC1CCCCC1 | 0.688 ± 0.097 | 0.748 ± 0.044
10 | CCCCC/C=C/CCC(=O)N[C@H]1[C@H](Oc2c3cc4cc2Oc2ccc(cc2Cl)[C@@H](O[C@@H]2O[C@H](CO)[C@@H](O)[C@H](O)[C@H]2NC(C)=O)[C@@H]2NC(=O)[C@H](NC(=O)[C@@H]4NC(=O)[C@H]4NC(=O)C(Cc5ccc(c(Cl)c5)O3)NC(=O)[C@H](N)c3ccc(O)c(c3)Oc3cc(O)cc4c3)c3ccc(O)c(c3)-c3c(OC4O[C@H](CO)[C@@H](O)[C@H](O)[C@@H]4O)cc(O)cc3[C@@H](C(=O)O)NC2=O)O[C@H](CO)[C@@H](O)[C@@H]1O (some centres undefined) [TEICOPLANIN [A(2-1) shown]] | 0.955 ± 0.07 | 1.07 ± 0.065
11 | NCCCC(=O)O [gamma-AMINOBUTYRIC ACID] | 0.9762 ± 0.0094 | 1.05 ± 0.096
12 | O=C(OOC(=O)c1ccccc1)c1ccccc1 | 1 ± 0.017 | 1.05 ± 0.037
13 | Nc1ccn([C@@H]2O[C@H](CO)[C@@H](O)[C@@H]2O)c(=O)n1 | 0.9664 ± 0.0095 | 0.997 ± 0.037
14 | CN(C)CC[C@@H](c1ccc(Cl)cc1)c1ccccn1 | 1 and 1.05 | 1.01 and 0.736
15 | CC(=O)NCCCCCC(=O)O | 0.997 ± 0.019 | 1.02 ± 0.17
16 | FC(F)(Cl)C(F)(F)Cl | 1.02 ± 0.023 | 0.675 ± 0.21
17 | O=C(O)/C=C/C(=O)O | 1.14 ± 0.1 | 1.03 ± 0.16
18 | C[C@]12C=CC(=O)C=C1CC[C@@H]1[C@@H]2[C@@H](O)C[C@@]2(C)[C@H]1CC[C@]2(O)C(=O)CO | 0.8 ± 0.15 | 0.888 ± 0.078
19 | N[C@@H](CCC(=O)N[C@@H](CS)C(=O)NCC(=O)O)C(=O)O | 1.1 ± 0.056 | 0.832 ± 0.11
20 | CC1CCc2c(N3CCC(O)CC3)c(F)cc3c(=O)c(C(=O)O)cn1c23 (centres undefined) | 0.894 ± 0.051 | 0.0538 ± 0.029
21 | CCCCCCCC/C=C\CCCCCCCC(=O)O.NCCO | 1.05 ± 0.035 | 1.09 ± 0.041
22 | C[C@@H]1C[C@H]2[C@@H]3CCC4=CC(=O)C=C[C@]4(C)[C@@]3(F)[C@@H](O)C[C@]2(C)[C@@]1(O)C(=O)CO | 1 ± 0.062 | 0.99 ± 0.075
23 | CN(C)[C@@H]1C(O)=C(C(N)=O)C(=O)[C@@]2(O)C(O)=C3C(=O)c4c(O)cccc4[C@@](C)(O)[C@H]3[C@H](O)[C@@H]12 | 1.01 ± 0.074 | 0.0331 ± 0.014
24 | CO/N=C(\C(=O)N[C@@H]1C(=O)N2C(C(=O)O)=C(CSC(=O)c3ccco3)CS[C@H]12)c1csc(N)n1 | 1 ± 0.029 | 0.0233 ± 0.0029
25 | CC1=CC(=O)NS(=O)(=O)O1 | 1.06 ± 0.077 | 1.04 ± 0.089
26 | NC(=O)NS(=O)(=O)c1ccc(N)cc1 | 0.98 ± 0.031 | 0.881 ± 0.095

Row | Structure (SMILES) | normalized intracellular growth (time point: T3 (3 h)) | normalized intracellular growth (time point: Tfinal (~6 h))
27 | N=c1ccn2c(n1)O[C@H]1[C@H](O)[C@@H](CO)O[C@H]12 | 1 ± 0.029 | 1.16 ± 0.016
28 | CCCc1nc(C)c2c(O)nc(-c3cc(S(=O)(=O)N4CCN(CC)CC4)ccc3OCC)nn12 | 0.997 ± 0.027 | 0.899 ± 0.1
29 | CCCCC(CC)COC(=O)CC(C(=O)OCC(CC)CCCC)S(=O)(=O)O (centres undefined) | 0.943 ± 0.069 | 0.958 ± 0.027
30 | O=C(O)c1cn(C2CC2)c2cc(N3CCNCC3)c(F)cc2c1=O | 1.14 ± 0.019 | 0.0127 ± 0.00088
31 | NC(=O)c1ccc([N+](=O)[O-])cc1Cl | 1.06 ± 0.052 | 1.18 ± 0.017
32 | O=C([O-])C(O)[C@H](O)[C@@H](O)[C@H](O)[C@H](O)CO.O=C([O-])C(O)[C@H](O)[C@@H](O)[C@H](O)[C@H](O)CO.[Ca+2] (some centres undefined) | 1.04 ± 0.019 | 1.06 ± 0.18
33 | COc1ccc(C(=O)c2ccc(C)cc2)c(O)c1 | 1.02 ± 0.028 | 0.926 ± 0.2
34 | Nc1nc(/C(=C/CC(=O)O)C(=O)N[C@@H]2C(=O)N3C(C(=O)O)=CCS[C@H]23)cs1 | 0.951 ± 0.059 | 0.0259 ± 0.0032
35 | CC[C@H]1OC(=O)[C@H](C)[C@@H](O[C@H]2C[C@@](C)(OC)[C@@H](O)[C@H](C)O2)[C@H](C)[C@@H](O[C@@H]2O[C@H](C)C[C@H](N(C)C)[C@H]2O)[C@](C)(O)C[C@@H](C)/C(=N\OCOCCOC)[C@H](C)[C@@H](O)[C@]1(C)O | 1.06 ± 0.03 | 0.825 ± 0.42
36 | Cc1cc(-c2ccc(/N=N/c3ccc4c(S(=O)(=O)O)cc(S(=O)(=O)O)c(N)c4c3O)c(C)c2)ccc1/N=N/c1ccc2c(S(=O)(=O)O)cc(S(=O)(=O)O)c(N)c2c1O | 1.06 ± 0.038 | 1.36 ± 0.084
37 | Nc1nccs1 | 1.03 ± 0.072 | 0.911 ± 0.12
38 | NCC(=O)CCC(=O)O | 1.09 ± 0.029 | 1.02 ± 0.042
39 | O=C1OC2(c3ccc(O)cc3Oc3cc(O)ccc32)c2ccccc21 | 1.02 ± 0.069 | 0.891 ± 0.079
40 | CN(C)c1cc(NC(=O)CNC(C)(C)C)c(O)c2c1C[C@H]1C[C@H]3[C@H](N(C)C)C(O)=C(C(N)=O)C(=O)[C@@]3(O)C(O)=C1C2=O | 1.01 ± 0.05 | 1.02 ± 0.18
41 | CCn1cc(C(=O)O)c(=O)c2cc(F)c(N3CCN(C)CC3)cc21 | 1.11 ± 0.11 | 0.012 ± 0.0031
42 | C[N+](C)(C)CC(O)CC(=O)[O-] (centres undefined) | 0.978 ± 0.032 | 0.91 ± 0.16
43 | NC(=O)c1cc[n+](CC2=C(C(=O)O)N3C(=O)[C@@H](NC(=O)[C@@H](c4ccccc4)S(=O)(=O)[O-])[C@H]3SC2)cc1 | 0.999 ± 0.056 | 1.05 ± 0.028
44 | CC(=O)OCC(=O)[C@@]1(O)CC[C@H]2[C@@H]3CCC4=CC(=O)C=C[C@]4(C)[C@H]3[C@@H](O)C[C@@]21C | 0.822 ± 0.19 | 0.823 ± 0.06
45 | O=C(O)CN1C(=O)c2cccc3cccc(c23)C1=O | 0.914 ± 0.099 | 1.05 ± 0.096
46 | Cc1nc(C)c(Cl)c(O)c1Cl | 0.942 ± 0.035 | 1.16 ± 0.1
47 | NC(=O)C1(N2CCCCC2)CCN(CCCC(=O)c2ccc(F)cc2)CC1 | 0.984 ± 0.085 | 0.965 ± 0.16
48 | CC(=O)OCC(=O)[C@@]1(O)[C@H](OC(C)=O)C[C@H]2[C@@H]3CCC4=CC(=O)C=C[C@]4(C)[C@@]3(F)[C@@H](O)C[C@@]21C | 0.823 ± 0.07 | 1.2 ± 0.034
49 | OCc1cccnc1 | 1.056 ± 0.0048 | 0.97 ± 0.051
50 | N[C@@H](Cc1ccc(O)cc1)C(=O)O | 0.934 ± 0.037 | 0.846 ± 0.31
51 | CCn1cc(C(=O)O)c(=O)c2ccc(C)nc21 | 0.994 ± 0.03 | 0.881 ± 0.37
52 | CC[n+]1c(-c2ccccc2)c2cc(N)ccc2c2ccc(N)cc21 | 0.993 ± 0.05 | 1.13 ± 0.11
